Results reported in the supplement of paper PMC6555819.

What was measured:
Assay in all cases: PBM binding z-score (relative to random genomic background probes); higher = stronger binding; sequences stand for … in GC…GCGATTGACAGCGTAGAATGAAGG
[1] = tested on: PPARg:RXRa DBDmut IVT, anti-RXR (DBD mutation: RXRa K156A/R161A, NR concentration 270 nM, RXRa partner concentration 90 nM)
Summary of the method: (§1)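 Regression normalization was applied to scanned fluorescence from custom Agilent 4×180K protein-binding microarrays. Before scanning, arrays were incubated 1 h with ligand-free nuclear receptor dimers, and binding was detected with antibodies against each partner (one per run). Binding z-scores use the random background probes as reference.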

[2] = tested on: PPARg:RXRa IVT, anti-PPARg (NR concentration 270 nM, RXRa partner concentration 90 nM)
Summary of the method: as §1

[3] = tested on: PPARg DBDmut:RXRa IVT, anti-PPARg (DBD mutation: PPARg1 K132A/R137A, NR concentration 270 nM, RXRa partner concentration 90 nM)
Summary of the method: as §1

[4] = tested on: PPARg DBDmut IVT, anti-PPARg (DBD mutation: PPARg1 K132A/R137A, NR concentration 270 nM)
Summary of the method: as §1

[5] = tested on: PPARg homodimer (NR concentration 180 nM)
Summary of the method: as §1

[6] = tested on: PXR:RXRa (NR concentration 270 nM, RXRa partner concentration 90 nM)
Summary of the method: as §1

[7] = tested on: PXR homodimer (NR concentration 270 nM)
Summary of the method: as §1

[8] = tested on: RARa:RXR (NR concentration 270 nM, RXRa partner concentration 90 nM)
Summary of the method: as §1

[9] = tested on: RARa homodimer (NR concentration 270 nM)
Summary of the method: as §1

[10] = tested on: RARb:RXRa (NR concentration 270 nM, RXRa partner concentration 90 nM)
Summary of the method: as §1

[11] = tested on: RARb homodimer (NR concentration 270 nM)
Summary of the method: as §1

[12] = tested on: RARg:RXRa (NR concentration 270 nM, RXRa partner concentration 90 nM)
Summary of the method: as §1

[13] = tested on: RARg homodimer (NR concentration 270 nM)
Summary of the method: as §1

[14] = tested on: RXRa DBDmut IVT, anti-RXR (DBD mutation: RXRa K156A/R161A, NR concentration 90 nM)
Summary of the method: as §1

[15] = tested on: RXRa homodimer (NR concentration 180 nM)
Summary of the method: as §1

[16] = tested on: THRa:RXRa (NR concentration 90 nM, RXRa partner concentration 90 nM)
Summary of the method: as §1

[17] = tested on: THRa homodimer (NR concentration 90 nM)
Summary of the method: as §1

[18] = tested on: VDR homodimer (NR concentration 270 nM)
Summary of the method: as §1

Sequence	PBM binding z-score [1]	PBM binding z-score [2]	PBM binding z-score [3]	PBM binding z-score [4]	PBM binding z-score [5]	PBM binding z-score [6]	PBM binding z-score [7]	PBM binding z-score [8]	PBM binding z-score [9]	PBM binding z-score [10]	PBM binding z-score [11]	PBM binding z-score [12]	PBM binding z-score [13]	PBM binding z-score [14]	PBM binding z-score [15]	PBM binding z-score [16]	PBM binding z-score [17]	PBM binding z-score [18]
CAGCCCAGGTCAGGGCCAGTATAGGAGGAACGTT	0.375	1.26	-1.13	-1.33	0.907	0.95	0.194	1.49	-0.138	3.45	2.54	3.15	3.67	-0.41	2.25	2.73	1.48	0.168
GCTAGTTGGTCAGTAAAAGGTCACGCACCGGTCG	1.6	2.94	1.14	0.145	5.9	5.48	1.28	6.73	4.45	4.47	5.17	6.19	5.77	0.692	6.35	3.75	2.43	2.07
CGTCCAAGGTCAAGGTAAGTGAAAGAGACTCGAA	3.13	3.85	0.749	0.108	3.18	3.52	0.541	4.27	1.1	5.3	4.02	6.03	7.08	3.26	5.48	3.97	2.14	1.56
CGTCCAAGGTCAACGGTCAGTGAAGAGATGACGG	3.45	4.39	0.975	0.233	2.65	4.02	0.701	4.66	0.466	5.55	4.55	6.08	6.47	3.36	5.56	4.13	2.62	2.15
ACAGACAGGTGAGTGAAGGTAACTCCGCTGGACG	0.529	0.681	-0.384	-0.279	-0.155	-0.132	-0.203	0.0904	-0.274	0.621	0.202	0.0663	0.259	-0.475	0.41	1.29	-0.349	-0.537
AGAATGAGGTAAAGATCAGGGAAACAGAATACAT	1.72	1.73	1.8	0.935	0.296	0.125	0.151	0.265	0.446	0.258	0.102	0.258	0.491	-0.375	0.406	1.79	0.604	-0.343
TCGAGTAGGTTAATCGGGGCATTCAGCCAACATA	3.25	3.08	0.341	-0.256	0.811	0.519	-0.134	0.933	-0.986	0.81	0.592	0.49	0.334	0.443	0.518	1.99	-0.373	0.184
AGAACGAGGGCACTGAGTTGATAGCACGGGTGGC	3.56	2.9	0.453	0.196	0.00559	1.21	4.15	0.453	-0.261	2.09	0.877	1.03	1.64	1.71	1.02	1.19	0.176	2.94
CAAACTAGGTCAAAGGACAAAGTCGAGCCAACCA	8.09	8.38	2.59	0.234	1.32	1.72	0.313	3.01	0.239	4.03	3.11	4.32	4.77	1.7	3.31	2.92	0.809	0.753
ATACCAAGGTGAACGTGAGGTCGTTGATACTAAC	2.44	3.17	1.14	0.95	1.83	4.23	1.48	3.21	0.99	2.43	2.68	3.63	1.98	1.19	2.68	4.11	3.14	3.61
CCAACTAGGTCACCGGAAGGTCAAAGTCCGCATG	8.42	8.36	0.902	1.2	9.32	6.17	2.46	7.7	4.05	5.15	5.63	8.38	7.43	2.32	7.28	4.43	3.16	3.75
ACTTATGGGTCAACGAGGTTATAGCACGCGTATA	6.33	5.8	1.52	2.09	2.41	4.34	1.69	4.3	1.76	3.89	3.67	5.04	5.1	1.92	5.18	3.79	1.03	2.82
TCTGCTAGGTCAGTTGGTCAGCTACCGAGCTGCC	2.75	3.45	0.596	0.667	-0.139	0.0735	-0.891	0.438	-0.931	3.14	2.77	2.45	3.07	0.34	0.83	1.22	-0.00528	-0.907
TGAATGAGGTTCTAAGATCAGGGAACGTTGCAAA	-0.614	0.0916	-0.614	-0.528	-0.83	-0.331	-0.563	-0.599	-0.564	-0.67	-0.907	-0.113	-0.275	-0.623	-0.155	-0.125	-0.86	-0.351
CGTCCAAGGTCAAAGGTTAGTGAAGAGATGACGG	3.36	4.86	2.1	1.08	6	6.05	1.47	7.8	1.93	5.22	4.34	7.04	6.48	3.99	8.4	4.33	2.53	3.02
CCTACTGGGCCATCAGGTCATCGATATCAACGTT	4.21	5.09	-0.466	-0.676	1.03	1.5	-0.0162	2.04	-0.0284	2.39	2.83	2.31	2.29	0.257	1.58	3.45	3.33	1.24
ACTCGGAGGACAAAGGTCAGAGCAACGCCAGTGA	0.873	3.67	0.771	-0.247	2.78	3.99	0.422	5.03	0.859	4.58	4.24	6.11	5.43	1.26	5.09	3.55	0.599	1.14
TCTGCTAGGTTAACGATGGTCAGCTAATCTGCTA	2.11	1.89	-0.412	-0.772	-1.29	-0.232	-0.501	0.0866	-0.99	1.15	0.605	0.561	0.688	0.00765	0.42	1	-1.07	-0.957
TCTTGTAGATGAGCAGGTTAAGAAAGCTGGCCAA	0.934	-0.183	-0.514	0.12	0.00499	0.02	-0.92	0.211	-0.441	-0.439	-0.681	-0.327	-0.525	-0.188	0.00792	-0.277	-0.72	-0.433
CCTAGCAGGCCAGGGTCACTCTAGCATTTCGCTT	0.274	0.7	-1.19	-1.73	0.937	2.39	-0.295	3.03	-0.305	2.52	2.58	2.69	2.31	0.701	2.88	2.56	0.876	1.14
TAGCCTAGGCCATTGGGCCAGTATAGTACGCATC	-0.378	0.553	-1.56	-0.875	-1.33	-0.947	-0.712	-0.936	-0.489	0.356	-0.0575	-0.137	0.339	-1.16	-0.506	-0.321	-0.972	-0.404
AGAACGAGGGCGCGCTGAGTTGATAGCAGAGTAG	1.09	0.807	-0.354	-0.835	-0.746	0.224	-0.402	-0.0213	-1.26	0.529	-0.416	0.211	0.0624	0.991	0.444	0.45	-0.623	0.824
GCTTACGCGTCAAAGGTTATAGCATGAATAGAAT	-0.0505	0.407	-0.0262	0.00309	1.46	2.22	-0.288	3.3	-0.0243	1.22	0.965	1.43	0.64	0.189	3.35	1.65	-0.774	-0.203
GTACCAGGGTGAATAGGTCGTTGATGAGTAGGCG	0.914	2.01	-0.169	-0.469	0.791	0.92	0.246	1.86	0.108	1.24	1.54	2.21	0.988	-0.386	2	1.21	0.463	0.626
TCTTGTAGATCAACAGGAGGTTAAGAACGATCGA	1.71	0.594	0.843	0.593	0.264	0.722	-0.175	0.889	0.0224	0.446	0.615	0.992	0.377	0.686	0.967	0.923	-0.518	-0.0634
CTACCAAGGTGAACAACGTCGTTGATTACTATTC	2.88	2.23	0.00253	0.341	-0.432	0.189	-0.322	0.739	0.243	1.68	0.607	0.832	0.962	0.685	0.887	1.79	0.72	-0.472
